Source: paper PMC4336329 (PLoS ONE, 2015)
The whole screen tested about 310,000 compounds, of which about 14,000 (4.5%) showed an effect of 50% or more. The effect is printed as a negative number. Only a selection was taken, and strong results are over-represented in it overall.

target: human ether-à-go-go-related gene (hERG) potassium channel (human, UniProt Q12809); test: primary screen, population patch clamp on CHO cells stably expressing hERG; higher = less effect of the substance
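Further: peak tail current of the secondary pulse compared with the same well before compound.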

Chain of human ether-à-go-go-related gene (hERG) potassium channel (Q12809 whole entry, looked up): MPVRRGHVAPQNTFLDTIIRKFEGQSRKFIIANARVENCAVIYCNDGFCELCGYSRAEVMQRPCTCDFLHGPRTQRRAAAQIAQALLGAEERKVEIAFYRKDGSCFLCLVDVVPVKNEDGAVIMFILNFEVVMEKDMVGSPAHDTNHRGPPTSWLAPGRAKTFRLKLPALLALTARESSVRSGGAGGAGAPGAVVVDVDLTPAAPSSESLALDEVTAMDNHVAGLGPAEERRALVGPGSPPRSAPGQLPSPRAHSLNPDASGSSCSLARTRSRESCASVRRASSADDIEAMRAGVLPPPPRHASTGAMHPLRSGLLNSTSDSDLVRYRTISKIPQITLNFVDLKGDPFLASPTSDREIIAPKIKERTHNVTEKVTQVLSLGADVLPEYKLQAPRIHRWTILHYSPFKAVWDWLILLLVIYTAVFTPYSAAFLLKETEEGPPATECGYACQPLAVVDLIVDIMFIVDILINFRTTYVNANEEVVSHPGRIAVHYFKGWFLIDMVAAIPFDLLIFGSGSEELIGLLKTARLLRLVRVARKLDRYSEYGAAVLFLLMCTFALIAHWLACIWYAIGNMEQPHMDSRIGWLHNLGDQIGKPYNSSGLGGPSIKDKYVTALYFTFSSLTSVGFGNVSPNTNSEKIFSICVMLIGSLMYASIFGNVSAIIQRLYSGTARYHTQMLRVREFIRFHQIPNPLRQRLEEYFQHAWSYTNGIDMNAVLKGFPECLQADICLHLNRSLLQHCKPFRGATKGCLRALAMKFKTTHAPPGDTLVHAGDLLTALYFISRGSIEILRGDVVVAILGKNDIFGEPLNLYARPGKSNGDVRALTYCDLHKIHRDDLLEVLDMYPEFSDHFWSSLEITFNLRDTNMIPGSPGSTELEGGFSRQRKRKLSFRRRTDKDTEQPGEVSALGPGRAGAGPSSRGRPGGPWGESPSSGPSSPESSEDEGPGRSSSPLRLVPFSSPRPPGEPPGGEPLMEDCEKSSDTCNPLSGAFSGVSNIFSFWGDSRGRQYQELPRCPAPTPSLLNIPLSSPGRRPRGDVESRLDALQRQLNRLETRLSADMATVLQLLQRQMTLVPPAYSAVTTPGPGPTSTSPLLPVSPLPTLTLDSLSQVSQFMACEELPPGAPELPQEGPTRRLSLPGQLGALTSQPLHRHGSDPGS

SMILES | hERG current change (%, negative = inhibition) at 10uM [%]
COc1ccccc1CC(=O)NCCc1c[nH]c2ccccc12 | 5.81
COc1ccc2c(c1)cc1n2CCN=C1NN.Cl.O | 2.89
Cc1ccc(S(=O)(=O)N(CC(O)CN2CCCCC2)c2cccc([N+](=O)[O-])c2)cc1 (stereo not drawn) | -78.8
COC(=O)C1=C(C)N(Cc2ccccc2)C(=S)N[C@H]1c1ccccc1 | -2.64
COCCCNC(=S)Nc1cccc(S(=O)(=O)NC2=NCCC2)c1 | 36.7
COc1ccc(/C=C/C(=O)NC(=S)NN2CCCCC2c2cccnc2)cc1 (stereo not drawn) | -26.9
Cc1c(CN2CCC(CO)(Cc3ccccc3)CC2)c2ccccc2n1C | -37.8
CCCN1CCC(N(C)CCc2ccc(OC)c(OC)c2)CC1 | -11.4
CCOc1ccc2c(c1)nc(NCCCO)n2Cc1ccccc1 | -20.3
CCOC(=O)/C(C#N)=C/C=C1/C=CC=CN1C | 3.01
Cc1ccc2[nH]c3c(c2c1)CN(C(=O)CN(C)CC1OCCO1)CC3 | 12.7
Fc1ccc(NC(=S)Nc2ccccc2OC(F)F)cc1Cl | 9.18
N=c1c(-c2nc3ccccc3[nH]2)cc(C(=O)c2cccs2)nn1-c1ccc(Cl)cc1 | 8.51
CC(C)(CN1CCCCC1)NS(=O)(=O)c1ccc(Cl)cc1 | -13.4
CCN(CC(=O)Nc1ccc(NC(C)=O)cc1)C(=O)C1CCCN(C(=O)c2ccc(Cl)cc2)C1 (stereo not drawn) | -3.75
c1ccc(-c2nnc3sc(Cc4cccs4)nn23)cc1 | -30.8
CSc1nc(C)c2c(n1)N(c1ccc(O)cc1)CC2 | 4.88
O=S(=O)(c1ccccc1OC(F)(F)F)N1CCN(c2ccnc3cc(Cl)ccc23)CC1 | -18.4
Cc1ccc(C(=O)NC(=S)NNS(=O)(=O)c2ccc(C)cc2)cc1 | 3.32
COc1ccc(/C=C/CN2CCN(Cc3cccc(OC)c3)C(CCO)C2)cc1 (stereo not drawn) | -51.9
CCCCn1c(O)c(C(CC)=NCCN2CCOCC2)c(=O)[nH]c1=O | -15.3
CCOC(=O)c1ccc2c(c1)nc(SC(C)C(=O)NCC1CCCO1)n2CC (stereo not drawn) | -18.9
CCn1cc(C(=O)NCc2ccco2)c(=O)c2cc(S(=O)(=O)N3CCCCCC3)ccc21 | -53.3
CC(C(=O)Nc1ccc(C#N)cc1)N(C)CC(=O)Nc1cccc(F)c1 (stereo not drawn) | -64.7
C/C(=N\N1CCN(Cc2ccc(C)cc2)CC1)c1ccco1 | -67.6
O=C(Nc1cc(Oc2ccc(Cl)cc2)cc([N+](=O)[O-])c1)c1ccco1 | 15

SMILES | hERG current change (%, negative = inhibition) at 10uM [%]
Cn1c(=O)c2cc(S(=O)(=O)NC(C(=O)Nc3cccc(F)c3)c3ccccc3)ccc2n(C)c1=O (stereo not drawn) | -7.01
CCC1(c2ccccc2)NC(=O)N(CC(=O)Nc2cc(S(=O)(=O)N3CCCCC3)ccc2OC(C)C)C1=O (stereo not drawn) | -5.02
OCC1(Cc2cccc(Cl)c2)CCCN(Cc2cnn(-c3ccccc3)c2)C1 (stereo not drawn) | -54.7
Cc1ccc(C2c3[nH]c4ccccc4c3C[C@H]3C(=O)N(c4ccccc4C(=O)NCCCN4CCOCC4)C(=O)N23)cc1 (stereo partly drawn) | -54.6
O=C(CN1CCC(n2nnc3cc(F)ccc32)CC1)N1CCCc2ccccc21 | -64.2
Cc1cc(/C=C2\C(=O)NC(=O)N(Cc3ccco3)C2=O)c(C)n1-c1ccc(C(=O)O)cc1 | 12.2
O=C(C1=C[C@@H](C2CCCCC2)C[C@@H](OCc2ccc(CO)cc2)O1)N1CCOCC1 | -23.9
Clc1ccc2c(c1)C(c1ccccc1Cl)=NCc1nnc(Br)n1-2.c1ccccc1 | -6.61
CN(C)c1ccc(/C=N/N(Cc2ccccc2)c2ccccc2)cc1 | 3.54
CO/N=C(\Cn1ncc(N2CCCC2)c(Br)c1=O)c1ccc(Cl)cc1 | -57.5
CC/C(=N\NC(=S)Nc1ccc(OC)cc1)c1ccc(OC(F)F)cc1 | -4.32
Cc1ccc(OCc2nc(-c3ccccn3)no2)c(Br)c1 | -22.5
CCCOc1ccccc1/C=C1\SC(N2CCCCC2)=NC1=O | -12.3
CCOC(=O)C1(Cc2cccc(F)c2)CCN(C2CCOCC2)CC1 | -63.5
S=C(c1ccc(-c2cccc(Cl)c2)o1)N1CCCCC1 | 21.7
Cc1ccc(S(=O)(=O)CCC(=O)Nc2ccc(Br)cc2)cc1 | -7.37
CCS(=O)(=O)N1Cc2ccccc2CC1C(=O)Nc1cccc(C)c1 (stereo not drawn) | -4.95
CC1=CC(=O)OC1Cc1ccncc1 (stereo not drawn) | 11.3
Cc1nn(C)cc1CN1CCCC(C(=O)c2ccc(-c3ccccc3)c(F)c2)C1 (stereo not drawn) | -15.3
CCc1cc2c(=O)n(Cc3ccco3)c(SCC(=O)NCC3CCCO3)nc2s1 (stereo not drawn) | -70.2
CC(NC(=O)c1cc(S(=O)(=O)N2CCCC2)cn1C)c1ccccc1 (stereo not drawn) | -0.137
O=[N+]([O-])c1cccc(Cl)c1NCCNS(=O)(=O)c1ccccc1 | -15.2
Cc1[nH]c(C)c(S(=O)(=O)N2CCN(c3ccc(Cl)cc3)CC2)c1C(=O)N1CCCC1 | -66.4
COc1ccc(S(=O)(=O)N2CCCC(C(=O)N3CCOCC3)C2)cc1Cl (stereo not drawn) | -14
CCn1c(CNc2ccc(F)cc2)nnc1SCCN1CCCCC1 | -12.1
